Assay [1] addresses Bile acid receptor (Homo sapiens) (UniProt Q96RI1). Nature of the assay: ATG_IR1_CIS: Attagene CIS-FACTORIAL HepG2 Assay for human Nuclear Receptor Subfamily 1 Group H Member 4 (NR1H4), IR1 submotif (AID 2282946; active = hit-call score of the fitted dose curve at least 0.9, where 1 is the maximum; inactive = score below 0.9). The following applies: IR1 reporter transcription, actives raise or lower the signal. An outline of the steps: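 HepG2 cells transiently transfected with multiplexed cis-element reporter units read endogenous transcription factor activity. After 24 h compound exposure, reporter mRNA was quantified by RT-PCR, fluorescent labelling, HpaI digestion and capillary electrophoresis; bidirectional fitting versus DMSO baseline.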

Assay [2] concerns the target Glucocorticoid receptor (Homo sapiens) (UniProt P04150). In words: ATG_GR_TRANS: Attagene TRANS-FACTORIAL HepG2 Assay for human Glucocorticoid Receptor (GR) (AID 2282978).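 Note: activators score as hits since higher reporter transcript over DMSO is fitted.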 The following applies: HepG2 Attagene TRANS GR reporter, mRNA transcription. In short, it runs like this:
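HepG2 cells transiently transfected with multiplexed reporter units in which chimeric NR-GAL4 proteins drive GAL4-UAS reporters; 24 h compound exposure. Reporter mRNA measured by RT-PCR, 6-FAM labelling, HpaI digestion and capillary electrophoresis; gain-of-signal fitted versus DMSO.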

Assay [3] can be described thus: ATG_M_32_TRANS: Attagene TRANS-FACTORIAL HepG2 Assay for M32 Transcription Factor (Internal Marker) (AID 2282984).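 Note: transcript level of a background control reporter unit measured by RT-PCR and capillary electrophoresis.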 The following applies: HepG2 Attagene TRANS M32 internal marker reporter. An outline of the steps: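 Internal background reporter in transfected HepG2: after 24 h chemical exposure, RNA reverse-transcribed, reporter cDNA amplified, fluorescently labelled and HpaI-cut, then sized by capillary electrophoresis. Gain of signal fitted against DMSO control.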

The target in assay [4] is Peroxisome proliferator-activated receptor gamma (Homo sapiens) (UniProt P37231). Nature of the assay: ATG_PPARg_TRANS: Attagene TRANS-FACTORIAL HepG2 Assay for human Peroxisome Proliferator-activated Receptor-gamma (PPARg) (AID 2283007). In short, it runs like this: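 HepG2 cells transiently transfected with multiplexed GAL4-UAS reporter units and exogenous chimeric NR-Gal4 proteins; reporter mRNA quantified after 24 h compound exposure by RT-PCR, fluorescent labelling, HpaI digestion and capillary electrophoresis; gain-of-signal fitted versus DMSO baseline.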

The target in assay [5] is human Thyroid Receptor alpha (THRa1), THRA (gene 7067) (UniProt P10827). In words: ATG_THRa1_TRANS: Attagene TRANS-FACTORIAL HepG2 Assay for human Thyroid Receptor alpha (THRa1) (AID 2283014). An outline of the steps:
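Reporter transcript induction, read by capillary electrophoresis of 6-FAM-labelled RT-PCR products, reflects activity of a transfected THRa1-Gal4 fusion in HepG2 liver cells. Cells were dosed for 24 h; activity was fitted in the positive direction against DMSO.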

Assay [6] has as its target human Vitamin D Receptor (VDR), VDR (gene 7421) (UniProt P11473). In words: ATG_VDR_TRANS: Attagene TRANS-FACTORIAL HepG2 Assay for human Vitamin D Receptor (VDR) (AID 2283022). In short, it runs like this:
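Steps: transfect HepG2 with GAL4-UAS-driven reporter constructs; dose compounds 24 h; isolate RNA, reverse-transcribe, PCR-amplify with 6-FAM-labelled primer extension and HpaI digestion; quantify fragments by capillary electrophoresis relative to DMSO.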

Assay [7] can be described thus: TOX21_p53_BLA_p2_viability: Viability Assessment in the Tox21 HCT-116 p53 Agonism Beta-lactamase Assay, Phase 2 (AID 2283591).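 Note: compound exposure lasted 16 h at 37 °C; actives lower the ATP signal meaning cytotoxicity.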 In short, it runs like this: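 Cytotoxicity readout: CellTiter-Glo ATP luminescence, 30 min at room temperature, after the beta-lactamase read. Cells were HCT116 exposed 16 h at 37C to compounds pin-transferred at 217-fold dilution from DMSO stocks.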

Assay [8] in a line: TOX21_p53_BLA_p3_viability: Viability Assessment in the Tox21 HCT-116 p53 Agonism Beta-lactamase Assay, Phase 3 (AID 2283593).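 Note: cells exposed to compound for 16 h before reading.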 An outline of the steps: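 Cellular ATP was quantified by CellTiter-Glo luminescence, read after 30 min at room temperature. Beforehand, HCT116 cells (4000/well) received compound 5 h post-seeding, 217-fold diluted from DMSO, then incubated 16 h at 37C.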

A short description of assay [9]: TOX21_p53_BLA_p4_viability: Viability Assessment in the Tox21 HCT-116 p53 Agonism Beta-lactamase Assay, Phase 4 (AID 2283597).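 Note: hits lower the luminescence signal meaning cytotoxicity.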 In short, it runs like this:
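Readout: ATP luminescence (CellTiter-Glo), measured 30 min after reagent addition at RT. The reagent followed a 2 h CCF4-AM incubation, and the cells had been exposed to compound for 16 h at 37C.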

Assay [10] concerns the target Retinoic acid receptor alpha (Homo sapiens) (UniProt P10276). Nature of the assay: ATG_DR5_RAR_CIS: Attagene CIS-FACTORIAL HepG2 Assay for human Retinoic Acid Receptor Alpha (RARE), DR5 submotif (AID 2282934; active = hit-call score of the fitted dose curve at least 0.9, where 1 is the maximum; inactive = score below 0.9;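 for AC50: reporter responds to endogenous RAR alpha beta and gamma in HepG2 not RARA alone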). The following applies: HepG2 Attagene cis-factorial RARE DR5 reporter, mRNA; actives raise or lower the signal. In short, it runs like this:
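Reporter transcripts from a DR5-regulated unit, measured via RT-PCR plus capillary electrophoresis, reflect endogenous RAR activity in transiently transfected human HepG2 liver cells. Exposure lasted 24 h; gain or loss of signal scored against DMSO.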

Assay [11] in a line: ATG_PBREM_CIS: Attagene CIS-FACTORIAL HepG2 Assay for human Phenobarbital-responsive Enhancer Module (PBREM) (AID 2282955; active = hit-call score of the fitted dose curve at least 0.9, where 1 is the maximum; inactive = score below 0.9). The following applies: HepG2 PBREM cis-reporter, Attagene multiplexed transcription; actives raise or lower the signal. An outline of the steps:
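HepG2 cells transiently transfected with multiple cis-regulated reporter transcription units; endogenous factor activity at the PBREM element measured as reporter mRNA 24 h after dosing, via RT-PCR and capillary electrophoresis of fluorescent fragments; bidirectional fitting versus DMSO.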

Assay [12] is described as follows: ATG_GAL4_TRANS: Attagene TRANS-FACTORIAL HepG2 Assay for GAL4 (Internal Marker) (AID 2282976). The following applies: HepG2 Attagene TRANS GAL4 internal marker reporter. In short, it runs like this:
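First, HepG2 cells were transfected with reporter units under GAL4-UAS control. Next, they were treated with chemical for 24 h. Finally, RNA was reverse-transcribed, PCR-amplified, FAM-labelled and resolved by capillary electrophoresis, with induction scored against DMSO.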

The target in assay [13] is Oxysterols receptor LXR-beta (Homo sapiens) (UniProt P55055). In words: ATG_LXRb_TRANS: Attagene TRANS-FACTORIAL HepG2 Assay for human Liver X Receptor beta (LXRb) (AID 2282981). The following applies: HepG2 Attagene TRANS GAL4-LXRb reporter, mRNA. An outline of the steps:
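After 24 h chemical treatment of transfected HepG2 cells carrying exogenous NR-Gal4 chimeras, reporter mRNA was quantified by fluorescent RT-PCR and capillary electrophoresis; activity taken as increase over DMSO controls.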

Assay [14] concerns the target Nuclear receptor subfamily 4 group A member 2 (Homo sapiens) (UniProt P43354). Nature of the assay: ATG_NURR1_TRANS: Attagene TRANS-FACTORIAL HepG2 Assay for human Nuclear Receptor Related Protein 1 (NURR1) (AID 2282985). The following applies: HepG2 Attagene TRANS reporter, mRNA readout. In short, it runs like this:
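Reporter transcript induction, measured by RT-PCR with fluorescent labelling, HpaI digestion and capillary electrophoresis, after 24 hr dosing of human HepG2 cells transiently expressing an exogenous NR-Gal4 fusion with GAL4-UAS-driven reporters; DMSO as baseline.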

In assay [15] the target is human Peroxisome Proliferator-activated Receptor alpha (PPARa), PPARA (gene 5465) (UniProt Q07869). Nature of the assay: ATG_PPARa_TRANS: Attagene TRANS-FACTORIAL HepG2 Assay for human Peroxisome Proliferator-activated Receptor alpha (PPARa) (AID 2283001). An outline of the steps:
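Reporter transcripts quantified by RT-PCR plus capillary electrophoresis after 24 h treatment, fitted upward relative to DMSO. Cells: human HepG2 transiently carrying multiple GAL4-UAS reporter units driven by NR-Gal4 chimeras.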

Assay [16] concerns the target human Peroxisome Proliferator-activated Receptor delta (PPARd), PPARD (gene 5467) (UniProt Q03181). Nature of the assay: ATG_PPARd_TRANS: Attagene TRANS-FACTORIAL HepG2 Assay for human Peroxisome Proliferator-activated Receptor delta (PPARd) (AID 2283002). An outline of the steps:
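Read-out is induced reporter mRNA, quantified by RT-PCR with fluorescent labelling and capillary electrophoresis after 24 h dosing. Cells are HepG2 transiently carrying multiple GAL4-UAS reporter units driven by exogenous NR-GAL4 chimeras; DMSO serves as baseline.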

Assay [17] can be described thus: CCTE_Harrill_HTTr_Apoptosis_MCF7: CCTE's 6-hour Apoptosis Assessment for the High-Throughput Transcriptomics (HTTr) Platform, in MCF-7 cells cultured in DMEM + 10% fetal bovine serum, Harrill Lab (AID 2284011; active = hit-call score of the fitted dose curve at least 0.9, where 1 is the maximum; inactive = score below 0.9). An outline of the steps: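 MCF-7 (DMEM + 10% FBS), 384-well; 8-pt dilution series, 6 h chemical exposure; caspase-3/7 activation via CellEvent Caspase 3/7 Green, HCI; bidirectional fit vs DMSO.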

For assay [18], the target named is Nuclear receptor subfamily 1 group I member 3 (Homo sapiens) (UniProt Q14994). Nature of the assay: ATG_CAR_TRANS: Attagene TRANS-FACTORIAL HepG2 Assay for human Constitutive Androstane Receptor (CAR) (AID 2282969).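 Note: activators raise reporter mRNA above DMSO so AC50 marks induction.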 The following applies: HepG2 Attagene TRANS-FACTORIAL CAR reporter. An outline of the steps:
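Signal is reporter mRNA induction relative to DMSO, measured 24 h after dosing by RT-PCR with fluorescent primer extension and capillary electrophoresis. Human HepG2 liver cells carried transiently transfected chimeric NR-Gal4/GAL4-UAS reporter constructs.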

The target in assay [19] is Oxysterols receptor LXR-alpha (Homo sapiens) (UniProt Q13133). Nature of the assay: ATG_LXRa_TRANS: Attagene TRANS-FACTORIAL HepG2 Assay for human Liver X Receptor alpha (LXRa) (AID 2282980). The following applies: HepG2 Attagene TRANS reporter, LXRa transactivation. In short, it runs like this: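 Transfect HepG2 with GAL4-UAS multiplex reporter constructs (TRANS format, chimeric receptor-GAL4); treat 24 h; extract RNA, reverse-transcribe, PCR-amplify, FAM-label, HpaI-digest; resolve fragments by capillary electrophoresis. Upward response vs DMSO.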

The target of assay [20] is human RAR-related Orphan Receptor beta (RORb), RORB (gene 6096) (UniProt Q92753). Nature of the assay: ATG_RORb_TRANS: Attagene TRANS-FACTORIAL HepG2 Assay for human RAR-related Orphan Receptor beta (RORb) (AID 2283010). An outline of the steps:
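Transfect HepG2 with multiple GAL4-UAS reporter transcription units; dose chemicals for 24 h; isolate RNA, reverse-transcribe and PCR-amplify reporter sequences; label, digest and resolve fragments by capillary electrophoresis; fit increases relative to DMSO.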

Results filed as inconclusive are left out. The source made the active and inactive calls. Rule for the calls, unless noted: active = hit-call score of the fitted dose curve at least 0.9, where 1 is the maximum; inconclusive = response in the unintended direction; inactive = score below 0.9.

Sequence of Oxysterols receptor LXR-beta (Homo sapiens) (P55055 whole entry, looked up, the tested form may be a part): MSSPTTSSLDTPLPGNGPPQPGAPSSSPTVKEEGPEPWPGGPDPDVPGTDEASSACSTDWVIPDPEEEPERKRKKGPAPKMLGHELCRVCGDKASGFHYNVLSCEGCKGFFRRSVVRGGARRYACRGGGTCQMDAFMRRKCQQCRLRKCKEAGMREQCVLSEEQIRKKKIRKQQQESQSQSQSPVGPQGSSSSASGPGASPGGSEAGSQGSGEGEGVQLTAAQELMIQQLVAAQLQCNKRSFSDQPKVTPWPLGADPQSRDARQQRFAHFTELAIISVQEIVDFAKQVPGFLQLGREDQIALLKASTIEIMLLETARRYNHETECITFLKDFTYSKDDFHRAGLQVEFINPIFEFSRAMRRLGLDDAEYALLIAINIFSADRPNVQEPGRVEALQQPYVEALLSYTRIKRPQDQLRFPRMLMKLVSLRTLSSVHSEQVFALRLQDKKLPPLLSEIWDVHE
Sequence of human Peroxisome Proliferator-activated Receptor delta (PPARd), PPARD (gene 5467) (Q03181 whole entry, looked up, the tested form may be a part): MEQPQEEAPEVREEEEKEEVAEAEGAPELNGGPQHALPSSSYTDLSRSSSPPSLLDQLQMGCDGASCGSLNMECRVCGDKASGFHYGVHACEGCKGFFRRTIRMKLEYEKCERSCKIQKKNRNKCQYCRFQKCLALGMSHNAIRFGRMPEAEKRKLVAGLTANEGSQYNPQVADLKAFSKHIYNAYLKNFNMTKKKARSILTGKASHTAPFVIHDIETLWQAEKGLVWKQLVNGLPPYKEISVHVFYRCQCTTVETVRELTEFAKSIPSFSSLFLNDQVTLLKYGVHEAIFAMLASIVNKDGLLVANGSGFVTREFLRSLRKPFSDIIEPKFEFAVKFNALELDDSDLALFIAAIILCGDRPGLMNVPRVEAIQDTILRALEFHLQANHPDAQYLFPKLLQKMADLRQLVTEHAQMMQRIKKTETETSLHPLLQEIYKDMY
Sequence of Peroxisome proliferator-activated receptor gamma (Homo sapiens) (P37231 whole entry, looked up, the tested form may be a part): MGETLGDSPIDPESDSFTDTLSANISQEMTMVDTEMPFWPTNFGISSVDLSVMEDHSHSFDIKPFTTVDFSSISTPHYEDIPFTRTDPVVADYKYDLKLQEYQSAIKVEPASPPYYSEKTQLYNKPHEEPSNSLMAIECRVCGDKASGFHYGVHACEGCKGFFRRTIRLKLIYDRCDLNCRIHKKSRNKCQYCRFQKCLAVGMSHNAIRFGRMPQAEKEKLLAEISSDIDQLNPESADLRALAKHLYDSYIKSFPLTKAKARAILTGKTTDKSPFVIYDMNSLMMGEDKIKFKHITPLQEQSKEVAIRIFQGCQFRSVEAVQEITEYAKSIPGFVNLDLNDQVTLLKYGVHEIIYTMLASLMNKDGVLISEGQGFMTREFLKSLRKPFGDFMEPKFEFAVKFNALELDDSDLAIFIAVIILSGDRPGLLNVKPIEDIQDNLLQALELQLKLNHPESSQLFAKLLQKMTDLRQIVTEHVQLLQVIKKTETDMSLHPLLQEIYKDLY
Sequence of Nuclear receptor subfamily 4 group A member 2 (Homo sapiens) (P43354 whole entry, looked up, the tested form may be a part): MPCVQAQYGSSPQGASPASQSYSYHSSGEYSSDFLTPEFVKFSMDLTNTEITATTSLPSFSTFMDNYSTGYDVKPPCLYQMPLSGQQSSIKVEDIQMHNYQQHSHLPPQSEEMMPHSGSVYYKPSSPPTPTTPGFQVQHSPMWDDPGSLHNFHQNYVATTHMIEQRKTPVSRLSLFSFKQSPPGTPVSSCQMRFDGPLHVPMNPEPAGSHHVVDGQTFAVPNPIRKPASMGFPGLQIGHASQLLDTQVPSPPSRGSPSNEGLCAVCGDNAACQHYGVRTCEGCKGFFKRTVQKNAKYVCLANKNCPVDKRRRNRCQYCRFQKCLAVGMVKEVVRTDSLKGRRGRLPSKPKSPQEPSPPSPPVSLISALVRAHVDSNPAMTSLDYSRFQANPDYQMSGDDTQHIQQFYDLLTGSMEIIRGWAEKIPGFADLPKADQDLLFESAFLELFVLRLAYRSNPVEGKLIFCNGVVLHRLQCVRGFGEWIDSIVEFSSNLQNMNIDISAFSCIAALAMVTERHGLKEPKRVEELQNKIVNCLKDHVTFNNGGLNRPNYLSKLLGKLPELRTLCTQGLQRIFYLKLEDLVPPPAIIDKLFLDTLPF
Sequence of human Vitamin D Receptor (VDR), VDR (gene 7421) (P11473 whole entry, looked up, the tested form may be a part): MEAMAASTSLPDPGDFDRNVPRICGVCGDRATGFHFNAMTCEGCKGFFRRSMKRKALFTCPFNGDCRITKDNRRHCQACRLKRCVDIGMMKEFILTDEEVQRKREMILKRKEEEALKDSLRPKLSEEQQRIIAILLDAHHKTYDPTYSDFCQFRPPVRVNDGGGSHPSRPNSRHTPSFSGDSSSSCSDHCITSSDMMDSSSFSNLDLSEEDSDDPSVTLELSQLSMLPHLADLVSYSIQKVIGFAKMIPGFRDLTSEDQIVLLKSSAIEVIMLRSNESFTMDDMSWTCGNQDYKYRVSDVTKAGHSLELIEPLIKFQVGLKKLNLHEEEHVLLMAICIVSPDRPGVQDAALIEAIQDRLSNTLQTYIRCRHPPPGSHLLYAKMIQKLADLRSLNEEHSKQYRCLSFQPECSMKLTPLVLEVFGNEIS
Sequence of human Peroxisome Proliferator-activated Receptor alpha (PPARa), PPARA (gene 5465) (Q07869 whole entry, looked up, the tested form may be a part): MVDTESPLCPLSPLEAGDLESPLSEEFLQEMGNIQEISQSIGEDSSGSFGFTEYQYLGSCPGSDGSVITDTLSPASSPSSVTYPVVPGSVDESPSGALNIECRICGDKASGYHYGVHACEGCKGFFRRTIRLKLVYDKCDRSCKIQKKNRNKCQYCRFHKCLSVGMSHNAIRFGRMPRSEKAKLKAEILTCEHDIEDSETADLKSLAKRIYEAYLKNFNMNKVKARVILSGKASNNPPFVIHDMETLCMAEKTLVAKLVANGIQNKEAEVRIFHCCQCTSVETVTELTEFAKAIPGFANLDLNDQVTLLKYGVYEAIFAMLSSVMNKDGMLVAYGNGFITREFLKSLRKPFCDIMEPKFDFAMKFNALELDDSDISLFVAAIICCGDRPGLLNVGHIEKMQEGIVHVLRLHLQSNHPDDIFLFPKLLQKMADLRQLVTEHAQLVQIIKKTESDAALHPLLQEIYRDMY
Sequence of human Thyroid Receptor alpha (THRa1), THRA (gene 7067) (P10827 whole entry, looked up, the tested form may be a part): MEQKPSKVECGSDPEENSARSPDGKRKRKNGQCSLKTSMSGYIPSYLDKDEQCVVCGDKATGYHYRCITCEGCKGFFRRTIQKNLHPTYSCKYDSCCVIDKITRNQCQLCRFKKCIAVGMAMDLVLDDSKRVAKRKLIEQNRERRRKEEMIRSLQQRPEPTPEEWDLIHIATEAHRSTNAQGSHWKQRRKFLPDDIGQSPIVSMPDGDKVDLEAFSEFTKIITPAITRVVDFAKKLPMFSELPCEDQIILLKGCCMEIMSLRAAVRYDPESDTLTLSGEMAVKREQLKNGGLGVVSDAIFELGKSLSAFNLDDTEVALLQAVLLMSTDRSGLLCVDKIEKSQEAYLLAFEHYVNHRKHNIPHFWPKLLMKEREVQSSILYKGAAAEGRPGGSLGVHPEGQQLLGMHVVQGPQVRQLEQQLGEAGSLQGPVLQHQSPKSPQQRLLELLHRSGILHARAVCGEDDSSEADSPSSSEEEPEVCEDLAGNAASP
Sequence of human RAR-related Orphan Receptor beta (RORb), RORB (gene 6096) (Q92753 whole entry, looked up, the tested form may be a part): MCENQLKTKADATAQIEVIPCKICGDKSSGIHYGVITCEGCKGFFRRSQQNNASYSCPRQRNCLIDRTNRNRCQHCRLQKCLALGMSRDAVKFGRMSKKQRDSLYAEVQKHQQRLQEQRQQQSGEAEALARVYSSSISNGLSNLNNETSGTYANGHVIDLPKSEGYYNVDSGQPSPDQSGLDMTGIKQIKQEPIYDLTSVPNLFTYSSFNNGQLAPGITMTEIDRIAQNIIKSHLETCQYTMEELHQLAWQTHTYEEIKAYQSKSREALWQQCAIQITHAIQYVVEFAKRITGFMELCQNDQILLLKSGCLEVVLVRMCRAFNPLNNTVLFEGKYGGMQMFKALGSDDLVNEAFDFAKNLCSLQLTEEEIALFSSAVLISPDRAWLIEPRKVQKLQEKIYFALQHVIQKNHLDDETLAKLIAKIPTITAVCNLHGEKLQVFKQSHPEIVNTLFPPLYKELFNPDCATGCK
Sequence of Glucocorticoid receptor (Homo sapiens) (P04150 whole entry, looked up, the tested form may be a part): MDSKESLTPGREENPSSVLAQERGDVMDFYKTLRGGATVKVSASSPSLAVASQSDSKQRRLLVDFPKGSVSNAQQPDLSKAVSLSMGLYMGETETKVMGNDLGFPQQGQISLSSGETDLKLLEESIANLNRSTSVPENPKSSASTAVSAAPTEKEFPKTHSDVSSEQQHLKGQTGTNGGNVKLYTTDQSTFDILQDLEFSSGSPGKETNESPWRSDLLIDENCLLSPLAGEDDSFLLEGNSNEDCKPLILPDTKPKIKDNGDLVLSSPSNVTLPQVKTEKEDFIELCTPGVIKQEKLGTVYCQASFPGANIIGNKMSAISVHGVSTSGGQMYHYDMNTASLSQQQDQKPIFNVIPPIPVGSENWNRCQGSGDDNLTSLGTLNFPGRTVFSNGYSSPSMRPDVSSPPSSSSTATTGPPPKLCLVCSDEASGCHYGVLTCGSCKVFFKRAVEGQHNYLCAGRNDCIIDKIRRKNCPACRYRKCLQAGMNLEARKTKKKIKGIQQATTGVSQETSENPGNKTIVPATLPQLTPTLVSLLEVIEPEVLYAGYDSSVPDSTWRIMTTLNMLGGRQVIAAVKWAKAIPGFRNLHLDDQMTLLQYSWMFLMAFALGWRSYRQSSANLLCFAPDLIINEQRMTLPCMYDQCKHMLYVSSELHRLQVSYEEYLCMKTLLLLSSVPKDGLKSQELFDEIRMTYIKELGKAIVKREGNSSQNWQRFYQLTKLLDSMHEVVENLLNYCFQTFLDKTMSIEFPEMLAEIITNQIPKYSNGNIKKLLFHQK
Sequence of Nuclear receptor subfamily 1 group I member 3 (Homo sapiens) (Q14994 whole entry, looked up, the tested form may be a part): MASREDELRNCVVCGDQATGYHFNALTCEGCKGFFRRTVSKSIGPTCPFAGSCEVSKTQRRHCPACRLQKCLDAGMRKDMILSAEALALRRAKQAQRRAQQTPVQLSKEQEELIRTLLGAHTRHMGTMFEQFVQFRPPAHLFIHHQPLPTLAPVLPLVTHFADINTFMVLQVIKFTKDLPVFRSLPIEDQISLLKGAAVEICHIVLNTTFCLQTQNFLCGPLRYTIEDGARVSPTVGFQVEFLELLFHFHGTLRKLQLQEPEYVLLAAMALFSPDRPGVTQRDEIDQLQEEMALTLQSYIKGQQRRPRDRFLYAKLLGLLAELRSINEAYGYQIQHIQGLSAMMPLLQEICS

As usually defined, the AC50 is the concentration at which the activity in the assay is half-maximal. For the molecule `CC(C)COP(=O)(OCC(C)C)OCC(C)C`, the call in assay [1], in [2], in [3], in assay [5], in assay [6] and in [7] was inactive. The outcome in [8] and in assay [9] was inactive. In addition, the AC50 in assay [4] was 49.8 µM (active).
`C=CC(=O)OCC(CC)CCCC` (centres undefined): the AC50 in [10] was 19.8 µM (active). In addition, the outcome in assay [11], in assay [12], in assay [2], in assay [13], in [3] and in assay [14] was inactive. The molecule was called inactive in [15], in [16], in assay [4], in [6], in assay [7] and in assay [8]. Besides, the result in assay [9] and in assay [17] was inactive.
As for `CN(C)C(=O)C(c1ccccc1)c1ccccc1`, the molecule was called inactive in assay [10], in assay [11], in assay [18], in [12], in [19] and in [3]. The result in [14], in [15], in [16], in assay [4], in assay [20] and in [6] was inactive. The call in assay [7], in [8], in assay [9] and in assay [17] was inactive.
For the molecule `Nc1ccc(Cl)c(Cl)c1`, the result in assay [13], in assay [15], in assay [4], in [5], in [6] and in assay [7] was inactive. Besides, the molecule was classed as inactive in assay [8], in assay [9] and in [17].
For `O=C(O)c1cc[c]([Hg][Cl])cc1`, the outcome in assay [1], in [11], in assay [12], in assay [13], in [14] and in assay [20] was inactive. Besides, the result in assay [5] and in assay [9] was inactive. Besides, the AC50 is 49.3 µM (active) in assay [16] and 44.6 µM (active) in [4].

Source of the values: PubChem BioAssay (EPA / NIEHS).
